Assay outcomes: PubChem, several laboratories
CYP2C9 activ = human CYP2C9 activators, primary screen, biochemical, luminescence; activation factor at 5 µM; recombinant CYP2C9, luciferin-H conversion; active compounds read high; factor 1 = untreated enzyme, 0 = blocked; AID 1024, 2008; 1.4% of 96,000 active;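 active = activation factor of 2 or more for CYP2C9 at a 5 µM dose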;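 also: 0 = sulfaphenazole-blocked wells and 1 = vehicle-only wells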
CYP2C19 activ = human CYP2C19 activators, primary screen, biochemical, luminescence; Cytochrome P450 2C19 (Homo sapiens), P33261; recombinant CYP2C19, luciferin-H EGE luminescence; active compounds read high; 0 = fully inhibited enzyme, 1 = untreated enzyme; activation factor at 5 µM; 96,000 tested, under 10 active;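 active = activation factor of at least 2 at 5 µM in the primary screen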;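 also: 0 = wells with 2.5 mM tranylcypromine and 1 = vehicle-only wells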
Target sequence (P33261 whole entry, looked up): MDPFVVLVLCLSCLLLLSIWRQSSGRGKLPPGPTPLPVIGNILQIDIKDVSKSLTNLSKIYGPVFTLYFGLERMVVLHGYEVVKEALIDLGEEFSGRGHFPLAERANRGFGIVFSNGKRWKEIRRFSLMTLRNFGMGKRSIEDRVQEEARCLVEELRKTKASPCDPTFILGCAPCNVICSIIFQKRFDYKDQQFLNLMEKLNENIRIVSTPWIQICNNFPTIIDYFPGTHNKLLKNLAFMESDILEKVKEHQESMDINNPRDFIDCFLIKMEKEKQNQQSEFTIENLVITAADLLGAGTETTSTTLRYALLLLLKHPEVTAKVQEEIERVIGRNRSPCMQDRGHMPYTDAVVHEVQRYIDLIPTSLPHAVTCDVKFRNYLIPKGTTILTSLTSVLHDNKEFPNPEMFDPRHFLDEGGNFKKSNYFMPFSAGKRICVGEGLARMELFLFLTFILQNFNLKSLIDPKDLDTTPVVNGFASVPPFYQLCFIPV
CYP2C9 inh = blockers of cytochrome P450 2C9 activity – biochemical, luminescence, ADME assay, primary screen; inhibition, % at 5 µM; 20% of 96,000 active; P11712; CYP2C9 Supersomes, luciferin-H conversion; AID 777, 2007;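 active = blocking of liver enzyme CYP2C9 beyond about 50% at 5 µM, limit read from the data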
CYP2C19 inh = blockers of cytochrome P450 2C19 activity – biochemical, luminescence, ADME assay, primary screen; 21% of 96,000 active; CYP2C19 Supersomes, luciferin-H EGE luminescence, 30 min; inhibition, % at 5 µM; AID 778, 2007; P33261;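 active = CYP2C19 inhibition above a set limit at 5 µM in the primary screen, cut at about 50% in these data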;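 also: plate controls were negative control wells for no effect and 2.5 mM tranylcypromine positive control for full effect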
Measles CPE = compounds protecting cells from measles virus cytopathic effect, primary screen, measles RdRp inhibitor project, single point, MLSMR library, absorbance; Measles virus-infected cells, CPE protection; protection (pct of control), % at 4 µM; 1.5% of 140,000 active; AID 841, 2007; in the data active = protection mostly above about 24%, no sharp cut-off; inactive = mostly below about 26%
The depositor's hits bear a star; . = not tested or not shown. Most compounds without a hit are left out; they make up all but 22% or so of the library.

SMILES	CYP2C9 activ	CYP2C19 activ	CYP2C9 inh	CYP2C19 inh	Measles CPE
O=C(c1cn[nH]c1)c1cc(F)ccc1O	1.1	0.9	-7.4	8.5	42.2*
COc1ccc(CCN2C(=O)CC(NNC(=O)c3ccccc3Br)C2=O)cc1 (centres undefined)	.	.	.	.	31.6
Cc1cccc(Cn2c(SCC(=O)Nc3ccccc3)nc3c2c(=O)[nH]c(=O)n3C)c1	0.5	0.3	47.2	69.6*	17.3
COc1ccc2c(c1)c(C(O)CN1CCC3(CC1)OCCO3)c(C)n2C (centres undefined)	0.9	0.7	7.4	25.5	5.8
Cc1cc(O)ccc1NC(=O)CCN1C(=O)c2ccc([N+](=O)[O-])cc2C1=O	.	.	.	.	15.7
CCn1c(SCC(=O)Nc2nc3ccccc3s2)nc2c(c1=O)SC(C)C2 (centres undefined)	0	0	98.4*	96.7*	0.8
Cc1ccc(CNC(=O)c2ccc(NC(=O)CCS(=O)(=O)c3cccs3)cc2)cc1	0.7	1	30.2	-3.0	9.5
Cc1[nH]n(-c2ccccc2)c(=O)c1C1(C(F)(F)F)C(=O)N(c2ccc(F)cc2)C2=C1C(=O)CC(C)(C)C2 (centres undefined)	0.2	0.7	77.6*	26.3	6.6
CC1CCCC(NC(=O)COC(=O)c2ccc(N(C)C)cc2)C1C (centres undefined)	0.5	0.2	54.3*	83.0*	16.8
O=C(NCCN1C(=O)S/C(=C\c2ccc(OC(F)F)cc2)C1=O)c1cnccn1	.	.	.	.	4.0
Cc1cc(=O)n2[nH]cc(C(=O)O)c2n1	.	.	.	.	6.5
Cc1cc2oc(C(=O)Nc3cccnc3)c(C)c2cc1C	1.1	1.1	-13.5	-10.2	5.0
CCN1C(=O)C(O)(CC(=O)c2ccc3c(c2)OCCO3)c2ccccc21 (centres undefined)	0.8	0.3	16.6	66.9*	9.1
Cc1ccc(N(CC(=O)Nc2c(C)n(C)n(-c3ccccc3)c2=O)S(C)(=O)=O)cc1C	.	.	.	.	4.3
Cc1cc(NC(=O)CN2CC(C)OC(C)C2)n(-c2nc3ccccc3s2)n1 (centres undefined)	0.4	0.4	55.9*	56.8*	10.7
Cc1ccc(C(=O)NCCNc2ccc(Cl)cc2[N+](=O)[O-])o1	0.4	0.7	55.2*	33.0	19.7
CN(C)c1ccc(-n2cc3c(=O)n(C)c(=O)n(C)c3c2)cc1	0.2	0.5	75.9*	46.2	5.7
CC(NC(=O)CCSc1nc(-c2ccco2)cc(C(F)(F)F)n1)c1ccccc1 (centres undefined)	0.5	0.5	46.9	53.0*	5.5
COc1cc(C(=O)O)cc(Br)c1OC1CCCC1	1.2	1.2	-24.2	-17.3	0.2
COc1ccc(S(=O)(=O)NCCSCc2ccco2)cc1Cl	2.1*	0.1	-105.9	94.8*	8.9
C=CCN1C(=O)C(CC(=O)Nc2ccc(OC)cc2)N(Cc2ccco2)C1=S (centres undefined)	0.5	0	48.0	95.7*	6.5
O=C(c1scc2c1CCCC2)N1CCCCC1	1.2	0.9	-23.4	7.8	36.0*
CCOC(=O)C1=C(C)NC(=O)NC1c1cn(-c2ccccc2)nc1-c1cccs1 (centres undefined)	0.2	0.4	80.1*	56.1*	4.4
CC1CCN(C(c2cccs2)c2nnnn2Cc2ccccc2)CC1 (centres undefined)	0.6	0.1	36.5	88.5*	10.1
Cc1c(C(=O)C(=O)NCCc2ccc(S(N)(=O)=O)cc2)c2ccccc2n1C	.	.	.	.	13.2
SMILES	CYP2C9 activ	CYP2C19 activ	CYP2C9 inh	CYP2C19 inh	Measles CPE
O=C(NC(=S)NCCN1CCOCC1)c1ccc(Cl)cc1	.	.	.	.	17.9
CC1CCCN(S(=O)(=O)Cc2ccc(Cl)cc2)C1 (centres undefined)	1	0	-0.7	97.0*	1.7
O=C(C(NS(=O)(=O)c1cccs1)c1ccccc1)N1CCN(c2ccccc2)CC1 (centres undefined)	0.7	0.5	27.7	53.5*	22.1
CCCc1cc(C(=O)N2CCN(C(c3ccccc3)c3ccccc3)CC2)no1	0.2	0.9	82.7*	6.0	1.1
O=C(NCCCCCCNC(=O)OC1CCS(=O)(=O)C1)OC1CCS(=O)(=O)C1 (centres undefined)	1	1	1.0	4.0	23.2
CC(C)C(NC(=O)CNC(=O)OC(C)(C)C)C(=O)NCc1ccccc1 (centres undefined)	1.1	0.7	-6.7	31.9	1.3
CCSc1nc2cc(OC)c(OC)cc2c(=O)n1CCc1ccccc1	0.5	0.8	49.1	19.3	7.7
O=C(O)CCCC(=O)NCCCCc1ccccc1	1	1	2.3	-2.3	6.3
O=C(c1ccco1)N1CCN(C(=O)c2cc(-c3ccccc3)nc3ccccc23)CC1	0.9	1.1	14.0	-7.9	4.5
Cc1nc(NCCc2ccccc2F)c(C#N)c(C)c1[N+](=O)[O-]	0.3	0.7	67.8*	26.2	11.1
CCOCCCNC(=O)C1CCN(C(=O)Nc2ccc(Cl)cc2)CC1	1.1	1.1	-9.4	-8.8	26.9
COc1cc(CCNC(=O)c2cnn3ccccc23)cc(OC)c1OC	0.8	0.6	17.0	40.5	5.5
O=C(NCCO)c1cccc(Cl)c1	0.8	0.8	19.1	17.8	2.5
COC(=O)c1ccc2c(=O)n(CCCCCC(=O)N3CCN(c4ccccc4)CC3)c(=O)[nH]c2c1	0.4	0.5	56.2*	52.9*	4.0
COc1ccccc1C(=O)NCC(=O)n1nc(C)cc1C	3*	0.9	-197.3	5.3	4.5
CCc1nccn1S(=O)(=O)c1cc(OC)c(Cl)cc1OC	.	.	.	.	6.7
c1ccc(N=P(c2nc3ccccc3o2)(N2CCOCC2)N2CCOCC2)cc1	1.1	1.1	-12.4	-6.2	7.5
CCc1sc(N(C(=O)Cc2ccccc2)c2ccccc2)nc1-c1ccccc1	0.6	0.8	37.7	17.6	13.7
CCN(Cc1ccccc1)C(c1cc2ccc(C)cc2[nH]c1=O)c1nnnn1CCOC (centres undefined)	0.4	0.9	55.2*	7.0	6.6
CCCS(=O)(=O)N1CCN(Cc2ccc3c(c2)c2ccccc2n3CC)CC1	.	.	.	.	26.5
COc1cc(-c2noc(CCCC(=O)NCc3ccccc3)n2)cc(OC)c1OC	1	0.8	-2.7	15.2	11.3
